From PubChem BioAssay
PREPL inhibitor – PREPL enzyme inhibitors, primary screen, biochemical, fluorescence polarization; Prolyl endopeptidase-like (Homo sapiens), Q4J6C6; recombinant PREPL, fluorescence polarization activity-based probe; inhibition, % at 5.96 µM; 0.68% of 320,000 active; in the data active = inhibition above about 43%;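 note: 0% = enzyme with DMSO and 100% = wells lacking enzyme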
PME-1 primary – PME-1 inhibitors via competitive probe labeling, primary screen, biochemical, fluorescence polarization, FP-Rh probe, HTS; Protein phosphatase methylesterase 1 (Homo sapiens), Q9Y570; recombinant PME-1; inhibition, % at 5.9 µM; 0.53% of 320,000 active; AID 2130, 2009;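 active = inhibition above the campaign mean of all compounds plus 3 SD, cut at about 26% in these data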;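 note: competitive labeling of PME-1 active site by serine hydrolase directed probe; 0% = PME-1 with DMSO and 100% = wells lacking PME-1 enzyme; inhibitors block probe labeling so polarization falls and inhibition rises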
LYPLA1 counter – LYPLA1 inhibitors, primary screen, counter-screen for PME1 inhibitor project, biochemical, fluorescence polarization, FP-Rh probe ABPP. Acyl-protein thioesterase 1 (Homo sapiens), O75608. recombinant LYPLA1. inhibition, % at 5.9 µM. 0.16% of 320,000 active;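 active = inhibition above the mean of all tested compounds plus 3 SD, set per campaign, cut at about 14% in these data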;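 note: inhibitors block serine hydrolase probe labeling of LYPLA1 so polarization falls; 0% = enzyme with DMSO and 100% = wells lacking LYPLA1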
Target sequence (O75608 whole entry, looked up): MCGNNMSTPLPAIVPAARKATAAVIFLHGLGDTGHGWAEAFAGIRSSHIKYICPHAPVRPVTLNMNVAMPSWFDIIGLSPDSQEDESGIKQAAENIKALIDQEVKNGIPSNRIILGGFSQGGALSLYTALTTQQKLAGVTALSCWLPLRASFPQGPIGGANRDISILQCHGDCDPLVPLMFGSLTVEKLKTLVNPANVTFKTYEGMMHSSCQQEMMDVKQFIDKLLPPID
Fam108B inh – mouse Fam108B serine hydrolase inhibitors, primary screen, counter-screen for RBBP9 inhibitor project, biochemical, fluorescence polarization | 0.33% of 300,000 active | recombinant Fam108B, FP-Rh probe fluorescence polarization | AID 1947, 2009 | inhibition, % at 9.51 µM;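 active = inhibition above the screen mean inhibition plus 3 SD, computed separately per campaign, cut at about 18% in these data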;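 note: inhibitors lower polarization as less probe binds the enzyme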
LYPLA2 counter – LYPLA2 inhibitors, primary screen, counter-screen for PME1 inhibitor project, biochemical, fluorescence polarization, FP-Rh probe ABPP | Acyl-protein thioesterase 2 (Homo sapiens), O95372 | recombinant LYPLA2 | inhibition, % at 5.9 µM | 0.38% of 320,000 active | AID 2177, 2009;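 active = inhibition above the screen-wide mean plus 3 SD, limit set per campaign, cut at about 26% in these data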;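 note: 0% = LYPLA2 with DMSO and 100% = wells lacking LYPLA2 enzyme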
Target sequence (O95372 whole entry, looked up): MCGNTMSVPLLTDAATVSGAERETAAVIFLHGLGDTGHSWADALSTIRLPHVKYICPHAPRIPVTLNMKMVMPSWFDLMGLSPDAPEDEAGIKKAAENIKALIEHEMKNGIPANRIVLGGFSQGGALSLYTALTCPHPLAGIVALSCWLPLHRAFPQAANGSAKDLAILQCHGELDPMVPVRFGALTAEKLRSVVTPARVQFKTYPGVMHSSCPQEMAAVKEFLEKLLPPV
Numbers without * were called inactive; / = no result given. Most compounds without a hit are left out; they make up all but 1.3% or so of the library.

SMILES	PREPL inhibitor	PME-1 primary	LYPLA1 counter	Fam108B inh	LYPLA2 counter
Cn1c(/C=N/Nc2nc3ccccc3[nH]2)nc2ccccc21	29	48*	-7	12	-7
CCN1C(=O)[C@H]2[C@@H](c3ccc(-c4ccc(OC)cc4)cc3)N3CCCC[C@@]3(C(=O)OC)[C@H]2C1=O	34	1	-2	-9	-2
Cc1coc2c(C)c3oc(=O)c(CCC(=O)N4CCC(C(=O)NCCCC(=O)O)(c5ccccc5)CC4)c(C)c3cc12	0	1	1	-3	-2
CCOC(=O)c1cnn(-c2ccc(F)cc2)c1N	10	1	5	-1	13
CCOc1ccc(C(=O)N/N=C(/C)C2C(=O)c3ccccc3C2=O)cc1	1	-3	0	3	-2
Cc1oc(-c2ccc(Cl)cc2)nc1CS(=O)CC(=O)NCCCN(C)C1CCCCC1 (centres undefined)	57*	3	4	2	12
Cc1ccn(C(=O)c2ccc(NC(=O)CC(C)C)cc2)n1	71*	-3	5	-3	-3
COc1ccc(NC(=O)Nc2nnc(N3CCCCC3C)s2)cc1OC (centres undefined)	15	50*	-3	4	1
CCOc1cc(/C=C/c2ccc3cccc([N+](=O)[O-])c3n2)cc(Cl)c1O	21	27*	-4	16	2
COc1ccc(C(=O)O/N=C(/c2ccccc2)c2ccncc2)cc1	87*	-1	-1	2	-4
O=C(c1ccccc1F)N1CCN(Cc2nc3sc4c(c3c(=O)[nH]2)CCCC4)CC1	14	27*	0	0	-3
CC(=O)c1cccc(NC(=O)CNC(=O)Cc2ccccc2)c1	7	2	-4	3	-7
CC(O/N=C(\N)c1ccccc1)C(=O)Nc1cccc(C(F)(F)F)c1 (centres undefined)	1	/	/	/	/
CSc1ccccc1C(=O)NCCCn1ccnc1	-1	144*	2	-1	7
CC(NC(=O)COC(=O)CNS(=O)(=O)/C=C/c1ccccc1)c1ccccc1 (centres undefined)	14	5	0	/	4
Cc1cccc(-n2c3nc(=O)[nH]c(=O)c-3cc3cc([N+](=O)[O-])ccc32)c1	3	31*	0	13	-1
COc1ccc(-c2noc(CN3CCN(c4ccccc4)CC3)n2)cc1	11	-1	1	2	-3
COCCOc1cc(NC(=O)CS(=O)(=O)CC(=O)N(C)C)c(Cl)cc1Cl	0	0	-5	-4	10
O=C(O)/C=C\C(=O)Nc1ccc(N2CCN(c3ccc(Cl)c(Cl)c3)CC2)cc1	44*	-2	-4	4	-1
O=C(c1ccco1)N1CCN(c2ccc(F)cc2)CC1	6	6	4	5	6
C=CCNC(=O)COc1coc(CN2CCN(C(=O)c3ccco3)CC2)cc1=O	2	1	-3	1	1
C=CCc1cccc(/C=N/NC(=O)CNc2cccc3ccccc23)c1O	4	39*	-6	17	13
CN(C)CCNS(=O)(=O)c1ccc(N2CCc3ccccc32)c([N+](=O)[O-])c1	-4	5	6	0	8
COc1cccc(CNC(=O)CCCc2cn(C)c3ccccc23)c1	-11	134*	1	-1	4
Cc1noc(C)c1S(=O)(=O)N(C)C[C@H]1Oc2ccc(NC(=O)CCC(F)(F)F)cc2C(=O)N([C@H](C)CO)C[C@@H]1C	8	/	/	/	/
SMILES	PREPL inhibitor	PME-1 primary	LYPLA1 counter	Fam108B inh	LYPLA2 counter
O=C(NCCc1cscn1)C1CCC(=O)N(Cc2ccc(Cl)cc2)C1 (centres undefined)	3	2	-3	1	-2
COc1ccccc1NC(=O)c1sc2nc(-c3ccco3)ccc2c1N	8	70*	-10	10	-6
CCN(C(=O)CSc1ccc2ccccc2n1)C1CCCCC1	8	/	/	/	/
O=C(Cc1coc2cc3c(cc12)CCC3)NCC1(N2CCCCC2)CCCCC1	46*	2	-4	0	-4
S=C(NCCN1CCOCC1)Nc1ccc(Cl)cc1	-3	-1	-3	2	-8
Cc1ccc(Cl)cc1N1CCN(C(=O)CCS(=O)(=O)c2ccc3c(c2)NC(=O)CO3)CC1	0	9	-3	-4	18
CC(C(=O)N1CCc2ccccc21)N(C)CC(=O)Nc1cccc(F)c1 (centres undefined)	-21	9	1	/	2
O=C(COC(=O)c1cccc2c1C(=O)c1ccccc1C2=O)NC1CCCCC1	7	41*	4	7	3
Cc1cc(C(=O)CC#N)c(C)n1-c1ccc(OC(F)F)cc1	6	36*	-3	5	6
Cc1cc(N2CCCCC2C)nc(-c2ccccc2O)n1 (centres undefined)	10	2	1	-1	-2
COc1cc(C(=O)NCC(=O)OCCN2C(=O)c3ccccc3C2=O)cc(OC)c1OC	11	-6	-4	3	-3
C=CCn1c(C)cc(-c2csc(N)n2)c1C	49*	4	-1	6	-1
COc1ccc2c(c1)[nH]c1c(N3CCSCC3)ncnc12	9	0	3	2	-6
COc1cc(Sc2ccc(C)cc2)c(OC)cc1N	47*	4	1	6	5
COc1cc(NC(=O)CN2C(=O)NC(C)(c3ccccc3)C2=O)c(C)cc1[N+](=O)[O-] (centres undefined)	-1	-1	6	7	5
CC(C)=CCc1cc(-c2oc3cc(O)cc(O)c3c(=O)c2O)ccc1O	20	34*	-2	7	6
O=C(N/N=C/c1ccc(-c2ccccc2[N+](=O)[O-])o1)c1cccnc1	11	4	3	4	6
Oc1ccc(N2CCN(c3ccnc4cc(Cl)ccc34)CC2)cc1	14	-1	1	3	9
CCCCC(=O)NC(c1ccccc1Cl)c1c(O)ccc2ccccc12 (centres undefined)	9	45*	-6	1	-3
Cc1ccc(-c2nc(Nc3ccc(N4CCOCC4)cc3)c3ccccc3n2)cc1	46*	3	-21	9	-21
CCCCCCOc1ccc(C(=O)n2cnc(N)n2)cc1	72*	1	1	5	20
CCCC(=O)c1ccc(N2CCN(C(=O)c3ccccc3)CC2)c(F)c1	-1	-1	4	3	16
CC(=O)Nc1cc(OC(C)=O)c2nonc2c1OC(C)=O	56*	63*	81*	76*	95*
Cc1c(Cc2ccccc2)c(=O)oc2cc(OCC(=O)NCC3CCC(C(=O)O)CC3)ccc12 (centres undefined)	-6	4	0	-4	9
CCCCn1c(N)c(N(CC(C)C)C(=O)CC2CCCCC2)c(=O)[nH]c1=O	-3	0	0	-2	1
